The record followed here is PubChem BioAssay (NCI).

Assay in all cases: NCI-60 one-dose screen, 48 h (100 = growth as untreated, 0 = no growth, -100 = all killed)
In assay [1] the test system is SK-MEL-2 melanoma. As to conditions: 10 µM unless noted.
The test system of assay [2] is EKVX NSCLC. Particulars: 10 µM unless noted.
For assay [3], the system named is UO-31 renal. As to conditions: 10 µM unless noted.
The subject of assay [4] is TK-10 renal. As to conditions: 10 µM unless noted.
Assay [5] deals with ACHN renal. As to conditions: 10 µM unless noted.
Assay [6] deals with A498 renal. As to conditions: 10 µM.
Assay [7] deals with HL-60(TB) leukemia. Particulars: 10 µM unless noted.
Assay [8] has as its system CCRF-CEM leukemia. Particulars: 10 µM unless noted.
The subject of assay [9] is CAKI-1 renal. As to conditions: 10 µM unless noted.
Assay [10] deals with SN12C renal. Particulars: 10 µM unless noted.

Molecules are shown by their SMILES. Compounds without any hit were thinned out: in the full panel of roughly 83,000, 20% have a hit.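 For each line, cells grew in 96-well plates with the test compound present at a single concentration for 48 hours.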 Unmarked numbers belong to inactive results. Calls of active or inactive are those of the source. Rule for the calls: active = growth percent below 10; inactive = the rest.

On to `CC1(C)N=C(N)N=C(N)N1c1ccc(CCC(=O)Nc2ccc(S(=O)(=O)F)cc2)c(Cl)c1`, for which the growth in assay [1] is 48.5%; in [2], 55.1%; in [3] it was 93.1%; in assay [4], 42.4%; in assay [5], 47.9%; in assay [6], 34.8%. The growth in [7] is 18.3%; in assay [8], 44.9%.
As for `CCCCCCCCC(CO)NCCc1ccccc1` (configuration not stated), the growth was 96.3% in assay [1]; 119% in [2]; 88.1% in assay [3]; 98.8% in assay [4]; 95.2% in [6]; 70.1% in assay [7]. In addition, the growth in assay [8] was 62%.
Regarding `CCCCNC(c1ccc(Cl)cc1)C(O)c1ccc(Cl)cc1` (configuration not stated), the growth was 62.5% in assay [1]; 53.9% in assay [2]; 36.9% in assay [3]; 56.8% in [4]; 35.2% in assay [5]; 30.3% in assay [9]. Also, the growth in [6] was 57.8%; in assay [7], 19.6%; in [8], 29.7%.
Take `CC1(C)CN1P(=O)(N1CC1(C)C)N1CC1(C)C` (configuration not stated): the growth in assay [1] was 115%; in [2], 124%; in assay [3], 85%; in assay [4], 118%; in assay [5] it was 112%; in [6], 102%. Also, the growth was 90% in assay [7] and 106% in assay [8].
As for `C=CC1=C[C@@H]2[C@@H]3O[C@]4(CC[C@H](O4)[C@@H](C)C[C@@H](O)C3=O)C[C@H](O)C3=NCC[C@@]32CC1`, the growth in assay [1] was -45.1% (active); in assay [10], -15% (active); in assay [3], -38.8% (active); in [4], -21% (active); in assay [5], -64.8% (active); in assay [9] it was -11.4% (active). In addition, the growth in [6] is -82.6% (active); in assay [7], -5.3% (active); in assay [8] it was 4.16% (active).
`CC(C)=CCC/C(C)=C/C=N\N=C(/N)N[N+](=O)[O-]`: the growth in assay [1] was 92.9%; in assay [10], 100%; in assay [3], 69.7%; in assay [4], 87.4%; in [5], 109%; in assay [9] it was 84.9%. Moreover, the growth in assay [6] is 83.9%; in [7] it was 113%; in assay [8] it was 93.3%.
With `O=C1CN=C(c2ccc(Cl)cc2)c2sccc2N1`, the growth in assay [1] was 107%; in assay [10], 96.2%; in assay [3], 84.6%; in assay [4] it was 99.7%; in assay [5], 104%; in assay [9], 97.9%. Moreover, the growth in assay [6] is 102%; in assay [7], 98.3%; in assay [8], 97.4%.
Take `N/C(=N\N=C\c1ccc(-c2ccccc2)cc1)N[N+](=O)[O-]`: the growth in [1] is 47.1%; in assay [10], 53.3%; in [3] it was 45.2%; in assay [4], 44.6%; in [5] it was 52.5%; in assay [9], 27.5%. In addition, the growth in assay [6] is 5.42% (active); in assay [7], -16.2% (active); in [8] it was 11.9%.
Consider `COC[C@@H]1C[C@@]2(C)[C@@H](CC[C@@H]3[C@@H]2CC[C@@]2(C)[C@H]3CC[C@]2(C)O)CC1=O`, for which the growth in assay [1] was 83.2%; in assay [10], 107%; in assay [3], 91.1%; in assay [4] it was 85.2%; in [5] it was 92.6%; in [9] it was 94.4%. Moreover, the growth was 111% in assay [6] and 78.6% in assay [7].
On to `COc1cc(C=Nc2cccc(C(=O)O)c2)ccc1N(CCCl)CCCl`, for which the growth is 108% in assay [1]; 98.5% in assay [10]; 84.6% in [3]; 125% in [4]; 81.8% in assay [5]; 95% in assay [9]. Further, the results for the growth in assay [6], in assay [7] and in assay [8] were 102%, 110% and 102%, respectively.
Regarding `CN1CCC(O)(c2ccc(F)cc2)C(C(=O)c2ccc(F)cc2)C1` (configuration not stated), the growth in [1] is 91.2%; in assay [10], 104%; in assay [3] it was 84.7%; in [4], 110%; in assay [5], 101%; in assay [9], 104%. Besides, the growth in assay [6] was 104%; in assay [7] it was 134%; in assay [8], 85.2%.
Consider `COc1cc(NCCCN=C(N)N)c2ncccc2c1`, for which the growth in assay [1] was 27.8%; in [10], 2.57% (active); in assay [3], 89.4%; in assay [4], 80%; in [5], 100%; in assay [9], 97.9%. In addition, the growth in assay [6] was 73.6%.
As for `OCCCCCNC1CCCCC1`, the growth is 80.7% in assay [1]; 105% in assay [10]; 87.5% in assay [3]; 86.5% in assay [4]; 94.1% in assay [5]; 101% in assay [9]. The growth was 105% in assay [6] and 91.7% in assay [7].
With `O=C1C2C(C(=O)[N]1[Hg][c]1ccccc1)C1(Cl)C(Cl)=C(Cl)C2(Cl)C1(Cl)Cl` (configuration not stated), the growth in assay [1] is 50.8%; in assay [10] it was -71.7% (active); in [3], -77.1% (active); in assay [4], -95.9% (active); in [5], -98.5% (active); in assay [9], -87.5% (active). Besides, the growth is 32.8% in [6], -18.4% (active) in assay [7] and -23.8% (active) in assay [8].
Take `Cc1c(O)c(CN(CCCl)CCCl)cc(CN(CCCl)CCCl)c1O`: the growth was 110% in assay [1]; 72.9% in assay [10]; 70.3% in assay [3]; 100% in assay [4]; 42.5% in [5]; 17.6% in assay [9]. For the same compound, the growth in [6] is 92.4%; in [7], 47.1%; in assay [8], 41.8%.
